Compounds with a hit are over-represented: about 1.1% of the library has one in this group of screens.
HTR5A ag: HTR5A agonists in luminescence cell assay, primary screen, counter-screen for OPRM1-OPRD1 heterodimer agonist project, full-deck HTS | cell-based | activation, % at 9.3 µM | 340,000 tested, 0.61% active; in the data active = activation mostly above about 9.5%, no sharp cut-off; inactive = mostly below about 7.6%;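 also: 0% = cells with vehicle only and 100% = reference agonist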
Target sequence (P47898 whole entry, looked up): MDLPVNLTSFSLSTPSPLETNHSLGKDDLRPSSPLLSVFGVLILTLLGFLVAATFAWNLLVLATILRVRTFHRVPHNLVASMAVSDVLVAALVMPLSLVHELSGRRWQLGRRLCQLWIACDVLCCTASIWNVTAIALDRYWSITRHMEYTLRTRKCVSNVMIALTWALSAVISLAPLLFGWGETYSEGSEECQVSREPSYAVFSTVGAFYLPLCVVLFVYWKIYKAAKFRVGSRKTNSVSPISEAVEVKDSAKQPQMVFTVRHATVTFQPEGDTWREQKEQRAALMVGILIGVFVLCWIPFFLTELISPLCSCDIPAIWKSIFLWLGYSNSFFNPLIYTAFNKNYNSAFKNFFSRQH
MOR-DOR inv ag: inverse agonists of MOR-DOR heterodimerization, primary screen, cell-based, luminescence; inhibition, % at 9.3 µM; AID 504357, 2011; 340,000 tested, 0.21% active; cell-based MOR-DOR heterodimer luminescence, inverse agonism; in the data active = inhibition above about 22%, passing the limit was not always enough;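 also: 0% = cells with DMSO and 100% = wells without cells with DMSO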
HTR5A inv ctr: HTR5A inverse agonists in luminescence cell assay, primary screen, counter-screen for OPRM1-OPRD1 heterodimer inverse agonist project, full-deck HTS | AID 504634, 2011 | 340,000 tested, 0.083% active | HTR5A cell line, inverse agonism | inhibition, % at 9.3 µM; in the data active = inhibition mostly above about 23%, no sharp cut-off; inactive = mostly below about 18%;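 also: 0% = cells with DMSO and 100% = no-cell wells with DMSO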
MOR-DOR ag: agonists of OPRM1-OPRD1 heterodimerization, primary screen, cell-based, luminescence | Mu-type opioid receptor (Homo sapiens) + Delta-type opioid receptor (Homo sapiens), … | cells | activation, % at 9.3 µM | 340,000 tested, 0.3% active;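 also: 0% = vehicle-treated cells and 100% = reference agonist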
OPRM1-D1 ag cf: agonists of MOR-DOR heterodimerization, confirmation, cell-based, luminescence | shares compounds with MOR-DOR ag | AID 504904, 2011 | 830 tested, 45% active | cells, luminescence complementation | activation, % at 9.3 µM;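 also: 0% = vehicle-treated cells and 100% = reference agonist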
HTR5A ag ctr2: HTR5A agonists in cells, counter-screen for OPRM1-OPRD1 heterodimer agonist project, cell-based, luminescence; shares compounds with MOR-DOR ag; HTR5A agonist counterscreen; activation, % at 9.3 µM; 830 tested, 8% active; in the data active = activation above about 17%;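 also: 0% = vehicle-treated cells and 100% = reference agonist response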
Starred values were filed as active, the others as inactive; i = inactive; / = not tested or not shown. Rule as the data show it, unless noted: active = activation above about 18%; inactive = the rest.

SMILES | HTR5A ag | MOR-DOR inv ag | HTR5A inv ctr | MOR-DOR ag | OPRM1-D1 ag cf | HTR5A ag ctr2
CN(C)C(CNC(=O)C1CCN(C(=O)/C=C/c2ccccc2)CC1)c1ccccc1 (stereo not given) | -0.4 | -164.7 | 14.5 | 20.0* | 17.7 | 1.6
S=C(Nc1cccc(Cl)c1Cl)N1CCC2(CC1)OCCO2 | 2.0 | 12.5 | -17.9 | -2.5 | / | /
N#Cc1ccc(S(=O)(=O)N2CCN(C(=O)[C@@H]3CCCN3C(=O)c3cccs3)CC2)cc1 | -4.2 | 9.9 | -24.6 | -2.5 | / | /
CC[C@@H](C)[C@@H]1CN([C@@H](CN2CCC[C@H]2CN2C(N)=NC[C@H]2C(C)C)C(C)C)C(=N)N1CCc1ccc(Cl)c(Cl)c1 | -1.2 | i | 4.0 | 205.1* | 72.2* | 0.1
CCn1ncc(S(=O)(=O)Nc2cccnc2)c1C | 9.2 | 5.6 | -22.1 | -1.1 | / | /
Cc1ccc(Nc2cc(C)nc3c(C)cccc23)cc1 | -0.8 | -136.1 | 2.9 | 28.6* | 14.8 | -1.0
Cc1cc(C(=O)N2CCCC(Nc3ccc(F)cc3)C2)c(C)o1 (stereo not given) | 0.6 | 12.0 | 5.3 | -3.7 | / | /
CCOc1ccc2[nH]c3c(N4CCN(c5ccccn5)CC4)ncnc3c2c1 | 0.5 | -200.2 | -11.3 | 35.1* | 18.9* | 7.8
O=C(CSc1n[nH]c(-c2ccco2)n1)Nc1ccc(Br)cc1 | -4.4 | 17.4 | 16.1 | -3.0 | / | /
COc1cc2nc(Nc3cccc(F)c3)nc(N)c2cc1OC | 2.7 | -127.6 | -9.8 | 27.3* | -2.7 | -7.3
COc1ccc(C2=NN(CN3C(=O)C(=O)c4ccccc43)C(c3ccc(Br)cc3)C2)cc1 (stereo not given) | -2.6 | 20.8 | -8.5 | -3.8 | / | /
COc1cc2c(cc1OC)C(c1cccc(OC)c1OC)CC(=O)N2 (stereo not given) | -0.3 | 18.8 | 0.9 | -4.3 | / | /
Cc1ccc(Cn2c(N)c(S(=O)(=O)c3cccs3)c3nc4ccccc4nc32)cc1 | 2.9 | -12.1 | -7.4 | 2.3 | / | /
COC(=O)C1=C(C)N(CCCC(=O)O)C(=O)NC1c1ccccc1OS(=O)(=O)c1ccc([N+](=O)[O-])cc1 (stereo not given) | 0.2 | -299.9 | -0.5 | 51.4* | 46.3* | 2.2
CC(=O)Nc1ccc(S(=O)(=O)NC2=C(N3CCN(Cc4ccccc4)CC3)C(=O)c3ccccc3C2=O)cc1 | -1.7 | -288.5 | 7.0 | 55.5* | 69.2* | -7.2
CCOC(=O)Nc1ccc2c(COC(=O)C(NS(=O)(=O)c3ccc(Cl)cc3)C(C)O)cc(=O)oc2c1 (stereo not given) | -1.7 | -4.1 | 6.0 | 0.8 | / | /
NC(=O)c1cc(Cl)ccc1OCC(=O)NC1CC1 | 0.1 | 11.4 | -0.2 | -2.2 | / | /
CN(C)S(=O)(=O)c1ccc(-c2csc(N/N=C/c3ccc(O)cc3)n2)cc1 | 11.0 | -201.2 | -30.0 | 37.8* | 157.2* | 3.5
O=C(CC(O)CCc1ccccc1)c1ccc(O)cc1 (stereo not given) | -1.4 | 4.5 | -12.2 | -0.9 | / | /
CN(C)C(CNC(=O)C1CC(=O)N(Cc2ccccc2)C1)c1ccccc1 (stereo not given) | -5.0 | -250.1 | 4.9 | 46.4* | 59.1* | 3.2
NC1=NC2(CCN(Cc3ccccc3)CC2)n2c(nc3ccccc32)N1 | -1.1 | -244.7 | -4.4 | 49.7* | 27.8* | 1.5
CCOC(=O)C1(CC2CC2)CCN(Cc2cc(Cl)c(O)c(OC)c2)CC1 | 0.5 | -28.6 | -8.4 | 5.7 | / | /
CC(=O)Nc1ccc(CN2CCCC(CO)(Cc3ccccc3C)C2)cc1 (stereo not given) | 0.3 | -225.2 | -0.7 | 49.0* | 13.1 | -1.1
COC12NC(=O)N(C)C1(OC)C(=O)N(C)C(=O)N2C (stereo not given) | 4.7 | 12.8 | -10.4 | -2.1 | / | /
C=CCNC(=O)NC(=O)COC(=O)CC(NC(N)=O)c1ccc(Cl)cc1 (stereo not given) | -1.7 | -1.2 | 6.0 | 0.2 | / | /
SMILES | HTR5A ag | MOR-DOR inv ag | HTR5A inv ctr | MOR-DOR ag | OPRM1-D1 ag cf | HTR5A ag ctr2
CC(=O)C1=C(c2ccc(Br)cc2)C(=O)c2ccccc2C1=O | 11.1 | -177.5 | -28.1 | 33.5* | 25.9* | 11.3
COc1ccc(/C=C/C(=O)NC(=S)NCCc2ccc(OC)c(OC)c2)cc1 | 5.1 | -168.3 | -4.9 | 29.9* | 54.8* | 3.0
CN(C)c1ccc(/C=N/NC(=O)c2ccc(NC(=O)c3ccccc3)cc2)cc1 | 0.3 | -93.1 | 11.6 | 18.6* | 34.0* | 20.2*
C=C(C)CNC(=O)CCc1nnc(Cc2cccc(C(F)(F)F)c2)o1 | -4.3 | 6.3 | -2.6 | -0.9 | / | /
COc1ccc(C(CNC(=O)c2cncc(Br)c2)N(C)C)cc1 (stereo not given) | -1.2 | i | 3.4 | 274.2* | 232.1* | -1.2
CNC(=O)/C(C#N)=C/c1ccc(-c2ccc(OC)cc2[N+](=O)[O-])o1 | 0.2 | -116.2 | -0.5 | 18.6* | 1.2 | -6.3
CCOC(=O)C1(CCOc2ccccc2)CCN(Cc2cnc(SC)nc2)CC1 | 4.0 | -155.3 | 20.5 | 31.7* | 1.8 | -2.1
Cc1ccc(-c2nn(-c3cccc(F)c3)cc2CN2CCN(c3ccccn3)CC2)o1 | 6.0 | -194.5 | 24.2 | 37.3* | -5.2 | 0.7
COc1cc(/C=N/Nc2ccccc2[N+](=O)[O-])cc(OC)c1O | 3.3 | -18.7 | -9.2 | 4.0 | / | /
Cc1cc(C)cc(NC(=O)Cn2nnc(C(=O)NCCc3ccccc3)c2N)c1 | 6.8 | -104.0 | -6.1 | 20.9* | 11.7 | 8.4
CN(C)CCCN(C(=O)c1ccc(S(=O)(=O)N2CCCCCC2)cc1)c1nc2c(F)cc(F)cc2s1 | 6.3 | -299.4 | 8.8 | 55.5* | 110.6* | -0.5
Cc1nc2c(O)c3c(c(O)c2nc1C)C1C=CC3CC1 | -1.4 | -107.5 | 5.3 | 22.0* | -4.3 | 0.0
COc1cc(C2C(C#N)=C(N)N(c3sc4c(c3C#N)CCCC4)C3=C2C(=O)CC(C)(C)C3)cc(OC)c1OC (stereo not given) | -0.4 | -360.3 | -2.5 | 57.6* | 45.1* | 4.3
CCc1nc2ccccc2c(C(=O)Nc2ccc(C)cc2)c1C | 1.2 | 10.5 | -4.4 | -2.2 | / | /
Cc1ccc(S(=O)(=O)CCc2ccccn2)cc1 | 5.2 | 13.2 | -14.5 | -2.1 | / | /
CN(C)C(CNC(=S)Nc1ccccc1)c1cccnc1 (stereo not given) | 7.7 | i | -28.2 | 108.0* | 103.0* | 0.5
Oc1ccc(C[C@H]2CNCCN2CC2CCCCC2)cc1 | 15.7 | 0.0 | -17.0 | 0.0 | / | /
COC(=O)c1ccccc1NC(=O)c1ccc(Cn2cc(Cl)cn2)o1 | -1.2 | -112.7 | -11.6 | 19.1* | 11.3 | 5.3
Clc1ccc(C2[C@H]3CN(Cc4cccnc4)[C@H](c4ccccc4)C34CC2(c2cccnc2)C4)cn1 (stereo not given in full) | -4.7 | -311.3 | -12.8 | 53.9* | 9.1 | 7.9
COc1ccc(C)cc1S(=O)(=O)N1CCCC(C(=O)N2CCN(c3ccccc3)CC2)C1 (stereo not given) | -0.6 | 12.7 | 1.4 | -2.5 | / | /
CCn1c(C)nc2cc(C(=O)N/N=C/c3ccc(O)cc3)ccc21 | 8.3 | 3.8 | 1.9 | -0.8 | / | /

Screening results as filed in PubChem.
